Laboratory results taken from PubChem BioAssay.
Activity calls are given as the source filed them.

Key:
[1] = tested on: PRMT1 (protein arginine N-methyltransferase 1); assay: PRMT1 binders on small-molecule microarrays, primary screen, biochemical, small-molecule microarray, 635 nm fluorescence (AID 1088); conditions: small-molecule microarray binding, higher = more signal;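 note: binding of Prmt1 protein to compounds spotted on small-molecule microarray slides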
[2] = yeast growth modulation, basal conditions, primary screen, YJM789 clinical isolate, OD600, 24 h (AID 1089);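 note: growth of clinical yeast isolate S. cerevisiae YJM 789 seeded 1000 cells per well; test concentration not given here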; conditions: S. cerevisiae YJM789 growth, higher = more signal, called active from +8 up or from −8 down
[3] = fission yeast growth modulation, primary screen, strain 972, OD600, 24 h, no modulator (AID 1090);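 note: basal condition with compound alone and no growth modifier present; test concentration not given here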; conditions: S. pombe 972 growth, higher = more signal, called active from +8 up or from −8 down
[4] = S. cerevisiae growth modulation with rapamycin, primary screen, strain BY4716, OD600, 96 h (AID 1091); conditions: higher = more signal, called active from +8 up or from −8 down; note: test concentration not given here
[5] = target: Torsin-1A-interacting protein 2 (Homo sapiens) (UniProt Q8NFQ8); assay: LULL1 binders on small-molecule microarray, primary screen, cell lysate, human LULL1 lysate, 635/667 nm fluorescence (AID 1092); conditions: hLULL1 lysate binding, 635 nm fluorescence, higher = more signal;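 note: probe is lysate of COS7 cells overexpressing human LULL1; score merges per-feature 667 nm fluorescence with signal-to-noise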
Sequence of Torsin-1A-interacting protein 2 (Homo sapiens) (Q8NFQ8 whole entry, looked up): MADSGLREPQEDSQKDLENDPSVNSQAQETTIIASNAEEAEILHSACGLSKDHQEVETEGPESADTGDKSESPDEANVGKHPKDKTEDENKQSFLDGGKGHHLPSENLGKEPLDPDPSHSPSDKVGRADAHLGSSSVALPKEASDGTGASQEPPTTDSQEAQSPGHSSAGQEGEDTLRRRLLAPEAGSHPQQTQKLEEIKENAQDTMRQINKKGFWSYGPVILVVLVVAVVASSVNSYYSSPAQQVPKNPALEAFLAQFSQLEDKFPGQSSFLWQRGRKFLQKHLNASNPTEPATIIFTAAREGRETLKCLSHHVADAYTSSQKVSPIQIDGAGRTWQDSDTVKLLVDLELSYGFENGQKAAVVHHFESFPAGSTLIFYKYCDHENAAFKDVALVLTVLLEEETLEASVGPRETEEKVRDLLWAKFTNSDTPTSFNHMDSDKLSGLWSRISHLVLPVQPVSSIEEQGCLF

[6] = E. coli growth modulation, two-sided OD650, primary screen, E. coli filamentation project, strain DRC41, 24 h (AID 1093); conditions: OD650, 24 h, higher = more signal, called active from +8 up or from −8 down;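 note: MC1000 strain lacking acrAB efflux and sulA so SOS filamentation is blocked; test concentration not given here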
[7] = small-molecule microarray binders of probe aLefty2, primary screen, biochemical, biotinylated probe, 635/667 nm fluorescence (AID 1094); conditions: higher = more signal;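 note: score merges spot fluorescence near 667 nm with spot signal-to-noise ratio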
[8] = tested on: Noggin (protein binding on small-molecule microarray); assay: Noggin binders on small-molecule microarray, primary screen, biochemical, 635/667 nm fluorescence (AID 1095); conditions: 635 nm fluorescence, higher = more signal;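 note: score merges 667 nm feature fluorescence with signal to noise over triplicate slides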
[9] = target: Neurogenic locus notch homolog protein 3 (Homo sapiens) (UniProt Q9UM47); assay: NOTCH3 binders on small-molecule microarray, primary screen, biochemical, 635/667 nm fluorescence (AID 1096); conditions: NOTCH3 binding, 635 nm fluorescence, higher = more signal
Sequence of Neurogenic locus notch homolog protein 3 (Homo sapiens) (Q9UM47 whole entry, looked up): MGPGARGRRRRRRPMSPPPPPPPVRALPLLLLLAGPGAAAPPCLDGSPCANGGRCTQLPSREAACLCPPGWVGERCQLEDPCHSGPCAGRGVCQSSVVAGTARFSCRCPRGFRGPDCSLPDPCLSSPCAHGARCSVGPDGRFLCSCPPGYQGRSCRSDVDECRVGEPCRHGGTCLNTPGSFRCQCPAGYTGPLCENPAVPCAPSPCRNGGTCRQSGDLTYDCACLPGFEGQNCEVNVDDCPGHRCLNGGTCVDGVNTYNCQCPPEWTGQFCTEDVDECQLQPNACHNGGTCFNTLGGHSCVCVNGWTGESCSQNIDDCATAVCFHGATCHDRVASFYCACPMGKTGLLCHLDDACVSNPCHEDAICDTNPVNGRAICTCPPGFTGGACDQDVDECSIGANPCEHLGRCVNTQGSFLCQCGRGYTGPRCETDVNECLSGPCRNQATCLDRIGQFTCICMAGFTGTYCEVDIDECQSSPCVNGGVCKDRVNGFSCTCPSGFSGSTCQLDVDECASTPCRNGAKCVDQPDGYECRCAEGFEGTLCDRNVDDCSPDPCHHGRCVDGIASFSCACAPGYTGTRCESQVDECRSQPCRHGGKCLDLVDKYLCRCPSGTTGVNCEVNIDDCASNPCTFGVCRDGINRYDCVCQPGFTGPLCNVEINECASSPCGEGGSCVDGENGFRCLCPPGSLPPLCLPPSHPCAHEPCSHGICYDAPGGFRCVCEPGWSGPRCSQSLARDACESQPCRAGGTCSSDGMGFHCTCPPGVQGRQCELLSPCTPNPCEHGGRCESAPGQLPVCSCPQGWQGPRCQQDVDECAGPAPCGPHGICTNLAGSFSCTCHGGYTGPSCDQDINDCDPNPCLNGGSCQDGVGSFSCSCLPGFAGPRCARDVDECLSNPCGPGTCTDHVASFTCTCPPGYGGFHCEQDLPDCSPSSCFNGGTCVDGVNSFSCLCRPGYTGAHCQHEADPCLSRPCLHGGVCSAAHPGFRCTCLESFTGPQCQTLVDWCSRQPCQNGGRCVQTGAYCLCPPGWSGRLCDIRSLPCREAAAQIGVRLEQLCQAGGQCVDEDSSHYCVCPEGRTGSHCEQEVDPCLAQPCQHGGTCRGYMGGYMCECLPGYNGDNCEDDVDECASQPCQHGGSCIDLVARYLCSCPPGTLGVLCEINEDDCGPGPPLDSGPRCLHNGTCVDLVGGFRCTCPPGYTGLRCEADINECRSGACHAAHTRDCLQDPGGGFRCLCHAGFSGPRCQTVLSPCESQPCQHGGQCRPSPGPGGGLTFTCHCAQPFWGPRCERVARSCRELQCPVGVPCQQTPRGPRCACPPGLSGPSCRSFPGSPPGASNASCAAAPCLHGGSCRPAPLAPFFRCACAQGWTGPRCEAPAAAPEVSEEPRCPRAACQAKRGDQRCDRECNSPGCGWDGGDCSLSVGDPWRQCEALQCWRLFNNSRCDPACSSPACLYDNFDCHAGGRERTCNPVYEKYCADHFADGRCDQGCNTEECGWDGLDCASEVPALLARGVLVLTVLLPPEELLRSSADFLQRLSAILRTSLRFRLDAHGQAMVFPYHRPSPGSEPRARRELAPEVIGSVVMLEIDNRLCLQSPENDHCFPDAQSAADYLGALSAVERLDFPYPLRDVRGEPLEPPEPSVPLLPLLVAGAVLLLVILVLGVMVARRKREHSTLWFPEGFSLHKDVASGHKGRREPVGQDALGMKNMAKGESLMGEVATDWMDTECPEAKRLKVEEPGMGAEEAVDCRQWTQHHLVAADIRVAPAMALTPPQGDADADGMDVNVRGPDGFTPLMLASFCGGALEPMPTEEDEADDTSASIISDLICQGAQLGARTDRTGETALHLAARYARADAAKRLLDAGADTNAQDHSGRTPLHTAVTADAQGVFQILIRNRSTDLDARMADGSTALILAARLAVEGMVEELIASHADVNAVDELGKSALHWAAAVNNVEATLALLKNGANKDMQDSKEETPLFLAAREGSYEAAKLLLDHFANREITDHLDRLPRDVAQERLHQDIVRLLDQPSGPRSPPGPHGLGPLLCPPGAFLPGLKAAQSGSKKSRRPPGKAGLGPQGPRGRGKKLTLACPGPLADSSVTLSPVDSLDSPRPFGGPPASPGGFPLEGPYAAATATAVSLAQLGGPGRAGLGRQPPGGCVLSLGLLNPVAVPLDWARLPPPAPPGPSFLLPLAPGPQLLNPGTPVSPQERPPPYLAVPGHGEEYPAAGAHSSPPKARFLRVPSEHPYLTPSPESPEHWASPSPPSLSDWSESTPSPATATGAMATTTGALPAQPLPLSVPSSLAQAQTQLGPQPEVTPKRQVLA

[10] = small-molecule microarray binders of probe aEGFR, primary screen, biochemical, biotinylated probe, 635/667 nm fluorescence (AID 1097); conditions: higher = more signal;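 note: probe is a biotinylated anti-EGFR antibody binding compounds printed on slides; score combines fluorescence near 667 nm and signal to noise of each spot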
[11] = tested on: Plasmodium falciparum Sir2 (PF13_0152, Sir2A); assay: pfSir2 binders on small-molecule microarrays, primary screen, biochemical, small-molecule microarray, 635 nm fluorescence (AID 1098); conditions: small-molecule microarray binding, fluorescence 635 nm; higher = more signal;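 note: score merges spot fluorescence intensity with its signal-to-noise ratio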
[12] = small-molecule microarray binders of probe aDKK1, primary screen, biochemical, biotinylated probe, 635/667 nm fluorescence (AID 1099); conditions: higher = more signal;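 note: score merges 667nm spot fluorescence with signal to noise across triplicate slides; reference of the scale not given here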
[13] = small-molecule microarray binders of probe aCHRDL2, primary screen, biochemical, biotinylated probe, 635/667 nm fluorescence (AID 1100); conditions: higher = more signal
[14] = splicing luciferase reporter signal modulators, primary screen, spliceosome inhibition project, cell-based, HEK293, splice +/- reporter (AID 1101); conditions: luminescence, 24 h, higher = more signal, called active from +8 up or from −8 down;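 note: HEK293 cells carrying a splicing-competent luciferase reporter gene; test concentration not given here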
[15] = target: Fibroblast growth factor 10 (Homo sapiens) (UniProt O15520); assay: FGF10 binders on small-molecule microarrays, primary screen, biochemical, small-molecule microarray, 635 nm fluorescence (AID 1102); conditions: FGF10 binding, fluorescence 635 nm, higher = more signal
Sequence of Fibroblast growth factor 10 (Homo sapiens) (O15520 whole entry, looked up): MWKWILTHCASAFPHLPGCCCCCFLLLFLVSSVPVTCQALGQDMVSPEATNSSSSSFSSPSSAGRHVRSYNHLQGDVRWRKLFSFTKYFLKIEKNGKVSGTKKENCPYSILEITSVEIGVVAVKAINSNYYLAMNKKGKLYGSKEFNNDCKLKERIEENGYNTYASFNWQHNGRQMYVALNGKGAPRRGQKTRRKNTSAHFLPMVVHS

[16] = tested on: glycogen synthase kinase-3 (GSK3A per assay name; protocol says GSK3B); assay: GSK3 binders on small-molecule microarrays, primary screen, biochemical, small-molecule microarray, 635 nm fluorescence, GSK3A (AID 1103); conditions: small-molecule microarray binding, fluorescence 635 nm; higher = more signal; note: the record names both GSK3A and GSK3B
[17] = target: Epidermal growth factor receptor (Homo sapiens) (UniProt P00533); assay: EGFR binders on small-molecule microarrays, primary screen, biochemical, small-molecule microarray, 635 nm fluorescence (AID 1104); conditions: EGFR binding, higher = more signal;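 note: score merges 667 nm emission intensity with spot signal to noise over triplicate slides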
Sequence of Epidermal growth factor receptor (Homo sapiens) (P00533 whole entry, looked up): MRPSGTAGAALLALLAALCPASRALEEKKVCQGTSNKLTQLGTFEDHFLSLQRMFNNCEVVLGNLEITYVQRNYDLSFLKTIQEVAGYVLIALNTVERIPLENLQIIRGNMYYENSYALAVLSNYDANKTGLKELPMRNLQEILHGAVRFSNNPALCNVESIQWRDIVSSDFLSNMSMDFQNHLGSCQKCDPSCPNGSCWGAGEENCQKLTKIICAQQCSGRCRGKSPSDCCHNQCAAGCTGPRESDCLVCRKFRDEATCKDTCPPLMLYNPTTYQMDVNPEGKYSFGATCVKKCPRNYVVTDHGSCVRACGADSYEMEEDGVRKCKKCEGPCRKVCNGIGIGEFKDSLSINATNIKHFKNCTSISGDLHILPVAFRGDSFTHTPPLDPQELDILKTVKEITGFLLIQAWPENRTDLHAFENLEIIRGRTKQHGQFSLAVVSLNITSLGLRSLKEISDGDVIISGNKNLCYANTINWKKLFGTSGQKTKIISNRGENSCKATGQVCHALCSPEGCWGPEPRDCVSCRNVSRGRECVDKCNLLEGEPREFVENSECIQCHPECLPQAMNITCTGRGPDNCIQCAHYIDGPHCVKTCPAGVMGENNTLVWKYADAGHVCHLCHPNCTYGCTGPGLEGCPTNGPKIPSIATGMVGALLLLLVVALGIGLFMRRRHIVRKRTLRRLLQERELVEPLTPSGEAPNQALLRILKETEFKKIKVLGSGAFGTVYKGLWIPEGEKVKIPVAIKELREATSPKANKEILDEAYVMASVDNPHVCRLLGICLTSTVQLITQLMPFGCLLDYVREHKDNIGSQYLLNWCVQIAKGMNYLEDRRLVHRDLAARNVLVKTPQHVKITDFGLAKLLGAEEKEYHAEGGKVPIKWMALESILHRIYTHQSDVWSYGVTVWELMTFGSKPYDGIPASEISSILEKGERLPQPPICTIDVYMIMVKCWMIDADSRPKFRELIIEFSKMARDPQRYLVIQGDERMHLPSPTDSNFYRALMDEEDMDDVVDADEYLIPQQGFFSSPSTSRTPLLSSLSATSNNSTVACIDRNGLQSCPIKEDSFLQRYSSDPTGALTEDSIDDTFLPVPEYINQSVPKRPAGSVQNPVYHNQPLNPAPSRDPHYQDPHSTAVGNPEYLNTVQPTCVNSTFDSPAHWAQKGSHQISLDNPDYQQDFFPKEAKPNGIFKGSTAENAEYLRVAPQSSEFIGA

[18] = target: Follistatin-related protein 3 (Homo sapiens) (UniProt O95633); assay: FSTL3 binders on small-molecule microarrays, primary screen, biochemical, small-molecule microarray, 635 nm fluorescence (AID 1105); conditions: FSTL3 binding, higher = more signal;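 note: score merges emission near 667 nm and signal to noise per printed spot across three slides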
Sequence of Follistatin-related protein 3 (Homo sapiens) (O95633 whole entry, looked up): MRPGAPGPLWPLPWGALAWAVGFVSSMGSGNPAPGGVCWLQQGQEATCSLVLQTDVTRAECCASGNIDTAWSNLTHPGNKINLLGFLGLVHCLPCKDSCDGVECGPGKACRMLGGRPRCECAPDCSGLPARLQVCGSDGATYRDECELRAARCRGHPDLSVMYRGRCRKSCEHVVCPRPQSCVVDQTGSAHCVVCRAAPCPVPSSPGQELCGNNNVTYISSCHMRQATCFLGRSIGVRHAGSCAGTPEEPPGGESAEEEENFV

[19] = target: Dickkopf-related protein 1 (Homo sapiens) (UniProt O94907); assay: DKK1 binders on small-molecule microarrays, primary screen, biochemical, small-molecule microarray, 635 nm fluorescence scan (AID 1106); conditions: DKK1 binding, higher = more signal;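 note: score merges emission near 667 nm with signal to noise over three replicate slides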
Sequence of Dickkopf-related protein 1 (Homo sapiens) (O94907 whole entry, looked up): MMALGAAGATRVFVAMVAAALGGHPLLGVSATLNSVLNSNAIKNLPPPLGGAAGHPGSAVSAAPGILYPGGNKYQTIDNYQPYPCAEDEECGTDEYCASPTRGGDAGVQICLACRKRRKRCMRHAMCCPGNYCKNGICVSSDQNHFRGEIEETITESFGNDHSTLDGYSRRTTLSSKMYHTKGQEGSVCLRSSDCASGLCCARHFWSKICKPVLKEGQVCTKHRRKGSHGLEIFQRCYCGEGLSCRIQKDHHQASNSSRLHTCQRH

[20] = tested on: Inhibin beta A chain (activin A); assay: INHBA (activin A) binders on microarrays, primary screen, biochemical, small-molecule microarray, 635 nm fluorescence scan (AID 1107); conditions: small-molecule microarray binding, higher = more signal;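 note: mouse activin A protein probed at 4.33 µg/mL on printed slides; score merges bound-protein fluorescence near 667 nm with spot signal-to-noise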

| SMILES | composite z-score [1] | z-score [2] | z-score [3] | z-score [4] | composite z-score [5] | z-score [6] | composite z-score [7] | composite z-score [8] | composite z-score [9] | composite z-score [10] | composite z-score [11] | composite z-score [12] | composite z-score [13] | z-score [14] | composite z-score [15] | composite z-score [16] | composite z-score [17] | composite z-score [18] | composite z-score [19] | composite z-score [20] |
| --- | --- | --- | --- | --- | --- | --- | --- | --- | --- | --- | --- | --- | --- | --- | --- | --- | --- | --- | --- | --- |
| CCOC(=O)NN=C1C[C@@H](O)[C@@H](O)[C@@H]2[C@@H]3C(=O)N([C@@H](C)c4ccccc4)C(=O)[C@@H]3CC[C@@H]12 | 1.46 | -0.707 (inactive) | 0.159 (inactive) | -0.231 (inactive) | -0.0284 | 0.667 (inactive) | -0.113 | 0.797 | 0.954 | 0.143 | 0.799 | -0.315 | -0.677 | 1.31 (inactive) | 0.725 | 1.12 | 1.09 | 1.34 | 0.867 | 1.43 |
| CCCCC#C[C@@H]1C=C[C@H](Oc2cc(OC)c(OC)c(OC)c2)[C@@H](COC(=O)OCC)O1 | 0.314 | 0.635 (inactive) | -2.19 (inactive) | 0.398 (inactive) | -0.16 | 0.934 (inactive) | -0.209 | 0.229 | -0.208 | -0.162 | 0.589 | -0.328 | -0.619 | -0.696 (inactive) | 0.306 | -0.682 | 0.0389 | -0.203 | 0.514 | 0.444 |
| CCOC(=O)[C@H](CC(C)C)NC(=O)CCC1CC(OC(=O)NCCc2ccc(F)cc2)CC2(CCCC(COC(=O)NCCc3ccccc3OC)O2)O1 (stereo not given in full) | 1.15 | 0.217 (inactive) | 1.02 (inactive) | 0.471 (inactive) | 1.73 | -0.0351 (inactive) | -0.19 | 0.718 | 1.12 | 0.0004 | 0.82 | -0.186 | -0.313 | -0.135 (inactive) | 0.768 | 0.773 | 0.603 | 0.744 | 0.526 | -0.0274 |
| Cc1cc2c(c(=O)o1)[C@@H](O)[C@H]1O[C@H]1C2=O | 0.798 | 0.112 (inactive) | -0.0772 (inactive) | 0.233 (inactive) | 0.0376 | -1 (inactive) | -0.358 | 0.887 | 0.482 | -0.12 | 0.338 | -0.145 | -0.699 | -0.533 (inactive) | 0.436 | 0.231 | 0.287 | 0.522 | 0.585 | 0.0545 |
| CO[C@@H]1C=CCC(=O)N[C@@H](C)C(=O)OC[C@@H](OC)[C@H](C)CCCC(=O)OC[C@H]1C | 1.44 | -0.465 (inactive) | -0.111 (inactive) | -1.17 (inactive) | -2.13 | 0.976 (inactive) | -0.153 | 1.91 | -1.04 | -0.0485 | 1.55 | -0.352 | -1.05 | -0.646 (inactive) | 0.473 | 0.0516 | 1.08 | 1.22 | 1.64 | 1.23 |
| C#CCCCON=C1[C@H]2CCn3c(=O)n(-c4ccccc4)c(=O)n3[C@H]2[C@H](O)[C@@H]2O[C@H]12 | 0.192 | -1.65 (inactive) | -0.813 (inactive) | -0.864 (inactive) | 0.463 | -0.623 (inactive) | -0.202 | 0.422 | 0.496 | -0.0938 | 0.164 | 0.238 | -0.615 | -1.65 (inactive) | 0.291 | 0.621 | 0.537 | 0.725 | 0.521 | 0.127 |
| O=C1C[C@@H](O)[C@@H](O)[C@@H]2[C@@H]3C(=O)N(Cc4ccccc4)C(=O)[C@@H]3CC[C@@H]12 | 0.187 | -0.365 (inactive) | -0.136 (inactive) | -0.115 (inactive) | 0.824 | -0.174 (inactive) | -0.14 | 0.45 | 0.618 | -0.0432 | 0.463 | -0.222 | -0.47 | 0.859 (inactive) | 0.807 | 0.863 | 0.506 | 0.888 | 0.59 | 0.11 |
| CO[C@@H]1COC(=O)[C@H](CCSC)NC(=O)CC=C[C@@H](C)COC(=O)[C@H](C)NC(=O)CC=C[C@H]1C | 1.39 | 0.153 (inactive) | -0.266 (inactive) | 0.291 (inactive) | -0.0068 | 1.01 (inactive) | -0.247 | 0.783 | 0.989 | -0.201 | 0.931 | -0.34 | -0.833 | 0.0885 (inactive) | 0.816 | 0.856 | 0.953 | 1.1 | 1.19 | -0.0263 |
| CCC=CCCC(OC(=O)c1ccc(Br)cc1)C1=CCCCC1=O (stereo not given) | 1.33 | -1.32 (inactive) | -5.44 (inactive) | -2.98 (inactive) | 1.35 | -0.133 (inactive) | -0.0018 | 0.493 | 0.554 | -0.0187 | 0.964 | -0.305 | 0.457 | 0.798 (inactive) | 0.681 | 0.166 | 0.718 | 1.05 | 0.592 | 1.55 |
| Cc1cc2c(nc1C)CCCCN2CC(C)ON=C1[C@H]2CCn3c(=O)n(-c4ccccc4)c(=O)n3[C@H]2[C@H](O)[C@@H]2O[C@H]12 (stereo not given in full) | 0.208 | 0.678 (inactive) | -0.167 (inactive) | 0.103 (inactive) | 0.998 | 0.777 (inactive) | 0.106 | 0.439 | 0.258 | -0.0922 | 0.606 | 0.213 | -0.0869 | 0.718 (inactive) | 1.11 | 0.331 | 0.302 | 1.05 | 0.7 | 1.3 |
